Assay results as given in the supplement of paper PMC10515830.
Structures can show the parent of a compound that is named as a salt.

Columns and labels:
Conditions in all cases: 10 µM; exposure time 6 h
[1] = tested on: Danio rerio larvae (5 dpf); test: difference in excitability vs DMSO (percentage points); higher = more excitable than DMSO
Method in brief: (§1)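 Wild-type zebrafish larvae at 5 dpf were kept in 96-well plates and exposed for 6 h to 100 µL egg water holding library compound at a final concentration of 10 µM. From 3 h into exposure, the plates were held at 28.5 ℃ and photographed every 6 s through a 3-h programme of moving lines and 100 ms, 400Hz tones. Each behaviour was scored by Z-LaP Tracker, a DeepLabCut model, and averaged over 48 larvae per compound. Every value gives the compound mean minus the vehicle control mean, in percentage points.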

[2] = tested on: Danio rerio larvae (5 dpf); test: difference in startle response vs DMSO (percentage points); higher = stronger startle than DMSO
Method in brief: as §1

[3] = tested on: Danio rerio larvae (5 dpf); test: difference in activity during first hour vs DMSO (percentage points); higher = more activity than DMSO
Method in brief: as §1

[4] = tested on: Danio rerio larvae (5 dpf); test: difference in habituation to acoustic stimuli vs DMSO (percentage points); higher = more habituation than DMSO
Method in brief: as §1

[5] = tested on: Danio rerio larvae (5 dpf); test: difference in combined optomotor response to red, green and blue moving lines vs DMSO (percentage points); higher = stronger optomotor response than DMSO
Method in brief: as §1

| SMILES | difference in excitability [1] | difference in startle response [2] | difference in activity during first hour [3] | difference in habituation to acoustic stimuli [4] | difference [5] |
| --- | --- | --- | --- | --- | --- |
| CCc1nn(CCCN2CCN(c3cccc(Cl)c3)CC2)c(=O)n1CCOc1ccccc1 [Nefazodone (hydrochloride)] | 9.32 | -3.06 | 29.1 | -9.41 | -10.9 |
| CC(C)C(=O)Nc1ccc([N+](=O)[O-])c(C(F)(F)F)c1 [Flutamide] | 2.83 | -7 | -6.35 | -14.3 | -13.7 |
| CC(C)OC(=O)OCOP(=O)(CO[C@H](C)Cn1cnc2c(N)ncnc21)OCOC(=O)OC(C)C [Tenofovir Disoproxil (fumarate)] | 9.75 | 2.55 | 6.31 | 0.343 | 8.11 |
| Cc1c2oc3c(C)ccc(C(=O)N[C@@H]4C(=O)N[C@H](C(C)C)C(=O)N5CCC[C@H]5C(=O)N(C)CC(=O)N(C)[C@@H](C(C)C)C(=O)O[C@@H]4C)c3nc-2c(C(=O)N[C@@H]2C(=O)N[C@H](C(C)C)C(=O)N3CCC[C@H]3C(=O)N(C)CC(=O)N(C)[C@@H](C(C)C)C(=O)O[C@@H]2C)c(N)c1=O [Actinomycin D] | 5.1 | -6.8 | 6.02 | 4.18 | -0.162 |
| Cc1ncc([N+](=O)[O-])n1CC(C)O (stereo not given) [Secnidazole] | 4.12 | -1.25 | 19.9 | -6.46 | 6.66 |
| Nc1nc(=O)c2nc(CNc3ccc(C(=O)N[C@@H](CCC(=O)O)C(=O)O)cc3)cnc2[nH]1 [Folic Acid] | 7.04 | -0.204 | 15.5 | 2.6 | 6.5 |
| COc1ccccc1OCC(O)CO (stereo not given) [Guaifenesin] | 1.91 | -2.97 | 10.9 | 3.83 | 6.79 |
| Cc1ccc(S(=O)(=O)NC(=O)NN2CCCCCC2)cc1 [Tolazamide] | 7.01 | 21.4 | 4.59 | 2.23 | 9.69 |
| CC(C)(C)C(O)/C=C/c1ccc2c(c1)OCO2 (stereo not given) [Stiripentol] | -5.22 | 0.0472 | 3.85 | -4.89 | 7.37 |
| O=C(O)c1ccc(-n2nc(-c3ccccc3O)nc2-c2ccccc2O)cc1 [Deferasirox] | 1.98 | -2.31 | 17.7 | 2.04 | 5.07 |
| CN1CCN(C2=Nc3ccccc3Oc3ccc(Cl)cc32)CC1 [Loxapine (succinate)] | 20.5 | -13.4 | 43.6 | -11 | -0.239 |
| O=C(CCCN1CCC(O)(c2ccc(Cl)cc2)CC1)c1ccc(F)cc1 [Haloperidol] | 17.7 | -2.56 | 12.4 | -7.67 | -5.9 |
| O=P(O)(O)C(O)(Cn1ccnc1)P(=O)(O)O [Zoledronic Acid (hydrate)] | -0.91 | -0.172 | 2.53 | 0.128 | 6.76 |
| S=P(N1CC1)(N1CC1)N1CC1 | 0.228 | 0.991 | 4.02 | 0.555 | 1.07 |
| O=C(O)C1(C(=O)O)CCC1.[NH2-].[NH2-].[Pt+2] [Carboplatin] | -3.06 | -1.15 | -11.9 | 0.48 | -2.73 |
| NC(=O)NO [Hydroxyurea] | -1.52 | 8.36 | 2.09 | 5.31 | 3.68 |
| O=C(O)C(=O)O.[NH-][C@@H]1CCCC[C@H]1[NH-].[Pt+2] [Oxaliplatin] | -8.81 | 2.6 | -6.68 | 11.3 | 1.69 |
| CO/N=C1\C[C@]2(C[C@@H]3C[C@@H](C/C=C(\C)C[C@@H](C)/C=C/C=C4\CO[C@@H]5[C@H](O)C(C)=C[C@@H](C(=O)O3)[C@]45O)O2)O[C@H](/C(C)=C/C(C)C)[C@H]1C [Moxidectin] | 8.4 | -9.21 | -23 | -11.5 | -17 |
| CS(=O)(=O)OCCCCOS(C)(=O)=O [Busulfan] | 1.08 | 2.56 | 2.59 | 2.63 | 3.07 |
| CC=CC1=C(C(=O)O)N2C(=O)[C@@H](NC(=O)[C@H](N)c3ccc(O)cc3)[C@H]2SC1 [Cefprozil] | 11.3 | -8.07 | 1.23 | 4.8 | -4.03 |
| CC(=O)N[C@@H](CS)C(=O)O [N-acetyl-L-Cysteine] | -2.2 | 3.63 | 14.1 | -5.17 | -0.176 |
| Clc1ccc2c(c1)C(N1CCNCC1)=Nc1ccccc1O2 [Amoxapine] | 6.07 | -0.987 | 35.7 | -1.72 | 12.4 |
| CN(CCOc1ccc(CC2SC(=O)NC2=O)cc1)c1ccccn1 (stereo not given) [Rosiglitazone (maleate)] | 10.7 | -3.19 | 10.3 | -2.4 | -0.752 |
